# Active and inactive are the calls of the source.
# Legend:
# [1] = tested on: Human papillomavirus type 1a protein E7 (residues 44-93); assay: HPV1a E7 fragment binders on microarrays, primary screen, biochemical, small-molecule microarray, residues 44-93, 635 nm fluorescence (AID 1108); details: small-molecule microarray binding, fluorescence 635 nm; higher = more signal;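 also: E7 fragment applied at 1 µg/mL in TBST for 1 h at 4 C; score combines spot fluorescence with its signal to noise ratio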
# [2] = modulators of HCV replicon luciferase signal, primary screen, HCV replication inhibitor project, Huh7 cells, luciferase reporter (AID 1109); details: 48 h, higher = more signal;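 also: huh7 hepatoma cells harbouring a luciferase neomycin HCV replicon reporter; luciferase luminescence as measure of HCV replicon replication; test concentration not given here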
# [3] = target: Left-right determination factor 2 (Homo sapiens) (UniProt O00292); assay: LEFTY2 binders on small-molecule microarrays, primary screen, biochemical, small-molecule microarray, 635 nm fluorescence scan (AID 1110); details: LEFTY2 binding, higher = more signal
# [4] = target: Calmodulin-1 (Homo sapiens) (UniProt P0DP23); assay: CALM1 binders on microarrays, EGTA buffer, profiling panel, biochemical, small-molecule microarray, Cy5-labelled CALM1 (AID 1111); details: Cy5-CALM1 binding fluorescence, higher = more signal;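 also: labelled calmodulin applied in Tris saline Tween buffer holding calcium plus EGTA and DTT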
# [5] = target: Calmodulin-1 (Homo sapiens) (UniProt P0DP23); assay: calcium-bound CALM1 binders on microarrays, profiling panel, artefact control for SMM control-protein annotation, biochemical, small-molecule microarray, Cy5-labelled CALM1, plus calcium (AID 1112); details: Cy5-CALM1 binding fluorescence, higher = more signal;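 also: score merges spot fluorescence with signal to noise from triplicate slides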
# [6] = small-molecule microarray binders of probe aWnt5a, primary screen, biochemical, biotinylated probe, 635/667 nm fluorescence (AID 1113); details: higher = more signal;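 also: score merges 667 nm fluorescence intensity with signal-to-noise per printed feature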
# [7] = small-molecule microarray binders of probe aShh, primary screen, biochemical, biotinylated probe, 635/667 nm fluorescence (AID 1114); details: higher = more signal;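 also: probe is biotin-labelled aShh protein from a stem cell growth factor screen; measures binding of labelled protein to compounds printed on the slide; score merges feature fluorescence at 667 nm with signal-to-noise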
# [8] = small-molecule microarray binders of probe aNog, primary screen, biochemical, biotinylated probe, 635/667 nm fluorescence (AID 1115); details: higher = more signal;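 also: probe is biotinylated aNog protein used at 0.15 µg/mL for 1 h at 4 C; z-score combines 667 nm fluorescence of each spot with its signal to noise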
# [9] = target: Torsin-1A-interacting protein 1 (Homo sapiens) (UniProt Q5JTV8); assay: LAP1 binders from COS7 cell lysate, primary screen, small-molecule microarray, 635/667 nm fluorescence (AID 1116); details: COS7-hLAP1 lysate binding, 635 nm fluorescence, higher = more signal
# [10] = target: Alpha-bungarotoxin (Bungarus multicinctus) (UniProt P60615); assay: alpha-bungarotoxin binders on microarray, profiling panel, artefact control for SMM control protein annotation, biochemical, small-molecule microarray, Alexa647 label, 635/667 nm fluorescence (AID 1117); details: alpha-BTX-A647 binding fluorescence, higher = more signal
# Albumin (Bos taurus) = Albumin (Bos taurus) (UniProt P02769); assay: bovine serum albumin binders on microarray, profiling panel, artefact control for SMM control protein annotation, biochemical, small-molecule microarray, Alexa647 label, 635/667 nm fluorescence (AID 1118); details: BSA-A647 binding, fluorescence 635 nm, higher = more signal;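 also: score merges 667 nm emission intensity and signal-to-noise per printed compound spot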
# [11] = small-molecule microarray binders of probe aXIP, primary screen, biochemical, NeuroSMM set, 635/667 nm fluorescence (AID 1119); details: higher = more signal, called active from +8 up or from −8 down;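 also: probe is the protein aXip251-270 applied at 1 µg/mL to compound-printed slides; binding of probe to printed compounds measured as 667 nm fluorescence plus signal to noise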
# [12] = small-molecule binders of probe aNOTCH3, primary screen, biochemical, small-molecule microarray, 635/667 nm fluorescence (AID 1120); details: higher = more signal;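 also: probe is a biotin-tagged antibody raised against NOTCH3 rather than NOTCH3 protein; score merges spot fluorescence near 667 nm with spot signal to noise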
# [13] = small-molecule binders of probe aNOTCH2, primary screen, biochemical, small-molecule microarray, 635/667 nm fluorescence (AID 1121); details: higher = more signal;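 also: score merges feature fluorescence read at 667 nm with its signal to noise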
# [14] = target: Carbonic anhydrase 2 (Homo sapiens) (UniProt P00918); assay: CAII small-molecule binders, profiling panel, biochemical, small-molecule microarray, Alexa647-labelled CAII (AID 1122); details: CAII-A647 binding fluorescence, higher = more signal
# [15] = COS7 lysate on small-molecule microarray, probe aHis, 635 nm (AID 1123); details: COS7 cell lysate, fluorescence, higher = more signal;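 also: z-score combines 667nm fluorescence intensity with signal-to-noise per printed compound spot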
# [16] = compound binding in COS7 lysate, probe aLAP1, primary screen, cell lysate, small-molecule microarray (AID 1124); details: probe aLAP1, fluorescence, higher = more signal;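 also: lysate comes from COS7 cells expressing LAP1 and is applied at 0.3 µg/mL; score merges spot fluorescence near 667 nm with signal-to-noise over triplicate slides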
# Sam68 (KHDRBS1) = assay: Sam68 small-molecule binders, primary screen, biochemical, small-molecule microarray, 635 nm fluorescence (AID 1125); details: small-molecule microarray binding, higher = more signal;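 also: score merges 667 nm channel intensity with signal to noise over triplicate slides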
# [17] = tested on: Chordin-like protein 2 (CHRDL2); assay: CHRDL2 small-molecule binders, primary screen, biochemical, small-molecule microarray, 635 nm fluorescence (AID 1126); details: small-molecule microarray binding, fluorescence 635 nm; higher = more signal;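 also: printed compound slides probed with Chrdl2 protein at 4 µg/mL for 1 h at 4 C; score merges 667 nm emission intensity with signal to noise over three replicate slides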
# [18] = target: Concanavalin-A (Canavalia ensiformis) (UniProt P02866); assay: ConA small-molecule binders, primary screen, artefact control for SMM control protein annotation, biochemical, small-molecule microarray, Alexa647 label, 635 nm (AID 1127); details: ConA-A647 binding fluorescence, higher = more signal;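 also: z combines 667 nm emission intensity with signal-to-noise across three replicate slides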
# Concanavalin-A (Canavalia ensiformis), sequence (P02866 whole entry, looked up): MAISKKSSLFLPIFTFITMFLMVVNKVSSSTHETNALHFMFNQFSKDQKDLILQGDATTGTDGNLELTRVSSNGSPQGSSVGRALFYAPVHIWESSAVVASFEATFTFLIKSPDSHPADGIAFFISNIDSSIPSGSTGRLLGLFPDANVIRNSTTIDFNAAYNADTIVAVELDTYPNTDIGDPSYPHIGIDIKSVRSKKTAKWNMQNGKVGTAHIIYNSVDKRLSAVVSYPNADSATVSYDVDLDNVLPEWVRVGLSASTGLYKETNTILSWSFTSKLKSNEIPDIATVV
# Torsin-1A-interacting protein 1 (Homo sapiens), sequence (Q5JTV8 whole entry, looked up): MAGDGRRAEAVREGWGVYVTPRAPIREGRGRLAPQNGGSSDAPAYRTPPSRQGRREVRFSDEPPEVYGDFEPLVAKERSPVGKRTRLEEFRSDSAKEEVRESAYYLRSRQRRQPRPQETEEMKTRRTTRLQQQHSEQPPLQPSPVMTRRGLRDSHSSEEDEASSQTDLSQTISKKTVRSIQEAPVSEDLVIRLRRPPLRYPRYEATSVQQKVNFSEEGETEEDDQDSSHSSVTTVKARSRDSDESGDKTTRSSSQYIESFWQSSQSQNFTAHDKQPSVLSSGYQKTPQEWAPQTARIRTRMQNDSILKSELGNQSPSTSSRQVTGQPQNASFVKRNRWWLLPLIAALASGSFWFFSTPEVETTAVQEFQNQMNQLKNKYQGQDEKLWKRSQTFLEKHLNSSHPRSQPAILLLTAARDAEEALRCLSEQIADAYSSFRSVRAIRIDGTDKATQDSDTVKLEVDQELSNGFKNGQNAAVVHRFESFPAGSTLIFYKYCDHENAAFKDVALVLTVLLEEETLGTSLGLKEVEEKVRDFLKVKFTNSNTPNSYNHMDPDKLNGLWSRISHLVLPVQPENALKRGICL
# Alpha-bungarotoxin (Bungarus multicinctus), sequence (P60615 whole entry, looked up): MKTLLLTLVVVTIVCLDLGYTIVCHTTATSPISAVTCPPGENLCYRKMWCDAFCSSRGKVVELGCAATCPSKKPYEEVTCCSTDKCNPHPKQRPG
# Albumin (Bos taurus), sequence (P02769 whole entry, looked up): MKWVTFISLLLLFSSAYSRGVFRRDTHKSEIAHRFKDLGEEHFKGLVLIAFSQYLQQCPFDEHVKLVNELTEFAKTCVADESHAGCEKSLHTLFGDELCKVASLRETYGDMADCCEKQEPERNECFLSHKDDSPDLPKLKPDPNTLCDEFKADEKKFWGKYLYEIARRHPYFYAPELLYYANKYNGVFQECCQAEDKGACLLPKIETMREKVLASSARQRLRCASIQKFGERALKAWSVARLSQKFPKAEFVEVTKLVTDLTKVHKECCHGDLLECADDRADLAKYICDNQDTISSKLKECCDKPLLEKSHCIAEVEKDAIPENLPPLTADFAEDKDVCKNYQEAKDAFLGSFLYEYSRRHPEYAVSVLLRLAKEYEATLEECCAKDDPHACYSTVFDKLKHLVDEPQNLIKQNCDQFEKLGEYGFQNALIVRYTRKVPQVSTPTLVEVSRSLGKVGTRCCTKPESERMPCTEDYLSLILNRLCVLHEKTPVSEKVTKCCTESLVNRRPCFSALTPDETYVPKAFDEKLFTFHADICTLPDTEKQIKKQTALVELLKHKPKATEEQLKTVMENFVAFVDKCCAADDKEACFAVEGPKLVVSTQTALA
# Left-right determination factor 2 (Homo sapiens), sequence (O00292 whole entry, looked up): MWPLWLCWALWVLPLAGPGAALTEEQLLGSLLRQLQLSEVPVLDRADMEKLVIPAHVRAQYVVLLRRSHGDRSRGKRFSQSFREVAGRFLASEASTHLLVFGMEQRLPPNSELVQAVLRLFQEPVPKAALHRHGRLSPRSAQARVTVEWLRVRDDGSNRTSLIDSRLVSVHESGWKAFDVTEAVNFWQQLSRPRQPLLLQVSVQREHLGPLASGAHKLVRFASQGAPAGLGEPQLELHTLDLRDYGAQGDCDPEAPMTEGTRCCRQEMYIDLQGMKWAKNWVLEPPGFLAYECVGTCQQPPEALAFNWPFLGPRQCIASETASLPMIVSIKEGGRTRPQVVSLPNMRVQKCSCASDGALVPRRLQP
Compound,composite z-score [1],z-score [2],composite z-score [3],composite z-score [4],composite z-score [5],composite z-score [6],composite z-score [7],composite z-score [8],composite z-score [9],composite z-score [10],composite z-score (Albumin (Bos taurus)),composite Z-score [11],composite z-score [12],composite z-score [13],composite z-score [14],composite z-score [15],composite z-score [16],composite z-score (Sam68 (KHDRBS1)),composite z-score [17],composite z-score [18]
CCCNC(=O)[C@@]1(c2ccc([N+](=O)[O-])cc2)CC(=O)N(C(C)C)[C@@H]1c1ccc(CO)cc1,-0.603,0.0828,-0.649,-0.168,0.263,-0.18,-0.138,-0.326,-0.824,-0.276,0.667,-0.0527 (inactive),-0.344,-0.0876,0.801,1.7,0.188,-0.626,-1.54,-0.536
O=C1C2C=CC(C(O)c3cccs3)N(Nc3ccc([N+](=O)[O-])cc3)C2C(=O)N1c1ccccc1 (stereo not given),0.759,-0.6,0.318,0.439,0.123,-0.0179,0.0684,0.668,1.01,0.69,0.523,-0.506 (inactive),0.0105,-0.0694,0.759,2.08,0.218,0.909,0.0721,0.585
O=C1O[C@H](Cc2ccccc2)[C@@H]2[C@H]3C=CCCC=C3CN2[C@H]1Cc1ccc(O)cc1,-1.94,-1.7,-0.543,-0.342,-0.593,-0.0991,0.207,0.0222,-0.0081,-0.224,-0.314,-0.263 (inactive),0.0208,-0.122,0.746,-0.265,-0.256,-1.09,-0.278,-0.211
C=CC1c2cc(O)c(OC)cc2CCN1C (stereo not given),-0.728,-1.02,-0.94,0.504,1.04,-0.112,-0.243,-0.348,0.381,-0.383,0.582,0.694 (inactive),-0.136,-0.126,0.886,-0.0207,0.0879,-0.589,-0.644,-1.24
COc1ccc([Si](C)(C)[C@H]2[C@H](CC(=O)N3Cc4ccccc4C[C@H]3CO)O[C@@]3(C(=O)N(C)c4c(Br)cc(C)cc43)[C@@H]2C)cc1,1.31,-5.13,0.205,0.0634,-0.113,-0.102,-0.164,-0.238,0.656,0.803,0.238,0.298 (inactive),0.0643,-0.164,0.0971,0.787,0.152,1.1,0.7,1.06
CCN(CC)c1ccc(N2CC=CC34O[C@@H]5C=CCCOC(=O)C5[C@H]3C(=O)N(C(C)CO)[C@@H]4C2=O)cc1 (stereo not given in full),0.274,-1.19,-0.331,-0.521,-1.08,-0.0758,0.194,0.156,0.391,-0.973,0.653,0.195 (inactive),0.102,-0.159,0.835,-0.806,0.385,-0.304,-0.0271,-0.361
COCCCNC(=O)[C@@H]1c2ccccc2C(=O)N(Cc2ccc(OC(F)(F)F)cc2)[C@H]1c1ccc(CO)cc1,1.1,-0.223,0.0983,0.0389,-0.269,0.0215,-0.0035,-0.553,0.378,0.516,0.348,-0.274 (inactive),-0.0074,-0.174,0.529,1.22,1.28,0.859,0.286,0.874
COC(=O)c1cccc([C@H]2OC(=CC(=O)OC(C)C)C[C@@H](c3cccc(C(=O)OC)c3)O2)c1,1.43,-2.51,0.599,1.36,0.144,0.4,0.156,-0.109,3.27,0.866,0.937,0.587 (inactive),0.455,-0.118,0.745,1.78,0.93,1.29,-0.338,1.2
COC(=O)[C@@]1(Cc2ccc(OC)cc2)[C@H]2c3cc(C(=O)N4CCCC4)n(CCn4cc([N+](=O)[O-])nc4C)c3C[C@H]2CN1C(=O)c1ccccc1,0.0832,-0.432,0.277,2.72,1.21,1.19,2.51,3.12,1.98,0.299,1.05,0.146 (inactive),1.67,1,0.62,3.37,0.913,0.654,0.406,0.716
CN1C(=O)[C@@H]2[C@@H](CC(COc3ccccc3)=C3[C@@H](CCc4ccccc4)OB(O)C[C@@H]32)C1=O,-0.0599,-0.595,-0.194,0.0212,0.662,-0.156,0.691,-0.0172,0.0197,1.4,-0.062,0.581 (inactive),0.135,-0.0073,0.229,0.71,0.809,0.31,-0.102,-0.0514
O=C1C2C=CC(C(O)c3c(F)cccc3Cl)N(Nc3ccc([N+](=O)[O-])cc3)C2C(=O)N1c1ccccc1 (stereo not given),1.41,0.128,0.563,2.16,0.132,-0.0222,0.23,0.803,1.6,0.676,0.589,-0.0608 (inactive),0.465,-0.037,0.804,2.83,1.43,1.3,0.268,1.11

# — PubChem BioAssay
